ALOX12 inh: Primary qHTS assay for inhibitors of human arachidonate 12S-lipoxygenase (ALOX12): Round 2; purified 12hLO, xylenol orange hydroperoxide absorbance; hit rate 1.1% among 580,000; Potency, µM (titrated, usually from 108 µM), inactives show top-dose activity change, negative = inhibition, hits mostly inhibitors; AID 1671190, 2021; Polyunsaturated fatty acid lipoxygenase ALOX12 (Homo sapiens), P18054; further: potency means the concentration at half of the fitted maximal effect; on the % scale 0 is the no-effect control and ±100 the full control effect
Target sequence (P18054 whole entry, looked up): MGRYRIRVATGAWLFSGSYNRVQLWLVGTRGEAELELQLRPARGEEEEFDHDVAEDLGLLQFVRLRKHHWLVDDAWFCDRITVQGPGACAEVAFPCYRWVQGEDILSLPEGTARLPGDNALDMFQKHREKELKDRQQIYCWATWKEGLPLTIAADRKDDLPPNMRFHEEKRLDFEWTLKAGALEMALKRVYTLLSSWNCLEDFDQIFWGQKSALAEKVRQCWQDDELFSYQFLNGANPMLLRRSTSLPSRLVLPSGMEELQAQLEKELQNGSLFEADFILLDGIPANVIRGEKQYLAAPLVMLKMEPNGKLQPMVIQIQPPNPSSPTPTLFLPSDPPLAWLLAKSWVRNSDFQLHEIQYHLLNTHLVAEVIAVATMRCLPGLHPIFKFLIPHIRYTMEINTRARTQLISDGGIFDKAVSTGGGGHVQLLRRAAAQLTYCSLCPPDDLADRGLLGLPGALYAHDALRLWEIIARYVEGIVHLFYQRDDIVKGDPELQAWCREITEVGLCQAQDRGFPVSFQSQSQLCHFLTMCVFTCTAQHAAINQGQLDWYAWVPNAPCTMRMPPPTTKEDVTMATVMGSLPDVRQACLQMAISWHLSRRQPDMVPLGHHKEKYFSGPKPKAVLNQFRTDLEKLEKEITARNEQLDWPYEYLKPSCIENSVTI
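Purified human 12hLO (150 nM final) in 25 mM Hepes, 0.01% Triton X-100, pH 7.0 was preincubated 15 min at room temperature with compound. Then 40 uM arachidonic acid was added, 30 min. Hydroperoxide was read by Fe-XO absorbance ratio 573/405 nm.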
a7 integrin act: qHTS for Activators of Integrin-Mediated Alleviation for Muscular Dystrophy; alpha7betagal myoblasts, beta-gal FDG fluorescence, 48 h; hit rate 0.064% among 350,000; Potency, µM (highest dose often 38.3 µM), for the others: at the top dose activation, actives largely listed as activators;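 further: potency means the concentration at half of the fitted maximal effect; 100% = response of the positive control SU9516; nearly all actives have a fitted effect of over 60% in size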
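Alpha7betagal+/- myoblasts (passage 13) were plated 16-24 hr, then exposed to compounds (1:260 dilution of DMSO stock) for 48 hours at 37C. After MPER lysis, β-galactosidase reporter activity was read as FDG fluorescence (ex 480/em 540) after 30 minutes.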
Nrf2 ARE act: qHTS of Nrf2 Activators. AREc32 ARE-luciferase reporter (MCF7-derived line), luminescence, 24 h. AID 624171, 2012. hit rate 0.31% among 410,000. Potency, µM (series often up to 46.1 µM), for inactives: at the highest dose activation, hits mostly activators; further: potency means the concentration at half of the fitted maximal effect; % of control where 0% means no effect; nearly all actives have a fitted effect of over 65% in size
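Each well held 1000 AREc32 cells, which were incubated with compound for 24 hr at 37 deg C after overnight attachment, and ARE reporter activity was quantified by firefly luciferase luminescence.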
IL2 activator: qHTS of IL-2 Activators. IL-2 activation reporter assay, cell-based qHTS; stimulated with anti-CD3/CD4/CD28 beads; in transgenic mouse T cells. activation, % (series mostly up to about 46 µM). hit rate 0.065% among 360,000. AID 652025, 2013; in the data active means activation above about 50%; inconclusive means mostly about 30% to 49%; further: 0% is about no effect
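Readout is EGFP and DsRed signal by fluorescent plate cytometry after 18 h at 37 degrees C. Transgenic mouse T cells (750/well) received compound for 60 min before bead stimulation (anti-CD3, anti-CD4, anti-CD28); memory T cells served as non-tolerant control.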
uPA generation: qHTS for Inhibitors of Cell Surface uPA Generation; cell surface uPA generation assay, qHTS; Potency, µM (series often up to 38.3 µM), inactives show at the top dose activity change, negative = inhibition, hits mostly inhibitors; hit rate 0.31% among 330,000; AID 540303, 2011; active means well fitted inhibition curve with a large enough effect; inconclusive means small, poorly fitted or top-dose-only effect; inactive means no such curve, though single readings can be large or run the other way; tested in mouse RAW 264.7 cells; further: potency means the concentration at half of the fitted maximal effect; on the % scale 0 is the no-effect control and ±100 the full control effect; nearly all actives have a fitted effect of over 55% in size
Numbers without * were called inactive; ! = not confirmed by another sample; [ ] = dose if it differs, or a comment. Hits are enriched below; roughly 1.5% of the tested compounds scored in any of these assays. Unless noted, the call rests on the fitted dose curve; in most records, active means well fitted curve in the direction sought with a large enough effect; inconclusive means small, poorly fitted or top-dose-only effect, or another doubt; inactive means no such curve, though single readings can be large; an effect the other way counts as inactive or inconclusive.

How did O=c1cnnc(N/N=C/c2c[nH]c3ccccc23)[nH]1 do in these assays?
ALOX12 inh: 0%; a7 integrin act: 13%; Nrf2 ARE act: 13µM*; IL2 activator: 0; uPA generation: 2%

How did CCN1C(=O)[C@H]2[C@@H](c3ccc(SC4CCCCC4)c(OC)c3)N3CCCC[C@@]3(C(=O)OC)[C@H]2C1=O do in these assays?
ALOX12 inh: -19%; a7 integrin act: -31%; Nrf2 ARE act: -2%; IL2 activator: -3; uPA generation: -3%

What do the screens show for `O=C(O)CC(C(=O)O)N1C(=O)/C(=C/c2ccc(-c3nc4ccccc4s3)o2)SC1=S` (configuration not stated)?
ALOX12 inh: 16µM*; a7 integrin act: 17%; Nrf2 ARE act: 0%; IL2 activator: 1; uPA generation: 2%

Results for O=[N+]([O-])c1cncc([N+](=O)[O-])c1Nc1cccc(O)c1 ?
ALOX12 inh: -5%; a7 integrin act: 30%; Nrf2 ARE act: inconclusive; IL2 activator: -2; uPA generation: 10µM*

Results for O=C(c1ccco1)N1CCN(CCCCOc2cccc3ccccc23)CC1 ?
ALOX12 inh: 45µM*; a7 integrin act: -87%; Nrf2 ARE act: 0%[9.22 µM]; IL2 activator: 1; uPA generation: 3%

How did CC(C)(C)c1ccc(CC/C=N/O)cc1 do in these assays?
ALOX12 inh: 11µM*

What do the screens show for `Cc1cc(C)c2oc(C(=O)Nc3ccc(S(=O)(=O)Nc4ncccn4)cc3)cc(=O)c2c1`?
ALOX12 inh: inconclusive; Nrf2 ARE act: 0%

Results for CCc1ccc(CCC(=O)NNc2cccc(Cl)c2)cc1 ?
ALOX12 inh: 16µM*

How did FC(F)(F)c1cc(-c2ccco2)nc(NCc2cccs2)n1 do in these assays?
ALOX12 inh: inconclusive; a7 integrin act: -22%; Nrf2 ARE act: inconclusive; IL2 activator: -1; uPA generation: -1%

How did O=C(CCl)N1c2ccccc2OCC1c1ccccc1 (configuration not stated) do in these assays?
ALOX12 inh: -19%; a7 integrin act: -58%; Nrf2 ARE act: 9%; IL2 activator: 0; uPA generation: -5%

How did CCc1nc(-c2c3n(c(=O)n(Cc4ccccc4Cl)c2=O)CCCC3)no1 do in these assays?
ALOX12 inh: 33%

What do the screens show for `CCOc1ccc(NC(=O)C(C)C)c2cccnc12`?
ALOX12 inh: 6%

What do the screens show for `Nc1ncc(-c2ccc(-c3cc(NC4CCCC4)nc4[nH]ccc34)cc2)[nH]1`?
ALOX12 inh: 7%

What do the screens show for `NC(=O)c1c(NC(=O)C2COc3ccccc3O2)sc2c1CCN(Cc1ccccc1)C2` (configuration not stated)?
ALOX12 inh: 366%; a7 integrin act: -31%; Nrf2 ARE act: 0%; IL2 activator: 401*; uPA generation: 3%

Results for Cc1ccc(N/N=C/c2ccc(C#N)cc2)cc1Cl ?
ALOX12 inh: 3.2µM*

How did CC(C)c1ccccc1OCCNC(=S)NC(=O)c1cccnc1 do in these assays?
ALOX12 inh: 40µM*; a7 integrin act: 3%; Nrf2 ARE act: 3%; IL2 activator: 0; uPA generation: -9%

What do the screens show for `O=[N+]([O-])c1ccccc1-c1ccc(C(=S)N2CCCCC2)o1`?
ALOX12 inh: 0%; a7 integrin act: -23%; Nrf2 ARE act: 26%; IL2 activator: 0; uPA generation: -6%

Results for COc1ccc(/C=C/C(=O)NC(=S)NNC(=O)c2c(-c3ccccc3)noc2C)cc1 ?
ALOX12 inh: inconclusive; a7 integrin act: -8%; Nrf2 ARE act: 0%; IL2 activator: 4; uPA generation: -3%

How did CC(=O)c1ccc(NC(=O)CN2CCN(c3ccccc3)CC2)cc1 do in these assays?
ALOX12 inh: 11µM*; a7 integrin act: -9%; Nrf2 ARE act: 0%; IL2 activator: 0; uPA generation: 32%

How did Cc1ccc(NC(=O)CN2c3cccc4cccc(c34)S2(=O)=O)c(S(=O)(=O)N2CCCCC2)c1 do in these assays?
ALOX12 inh: -6%

Results for Oc1ccc(/C=N/N2CCN(C3c4ccccc4-c4ccccc43)CC2)cc1O ?
ALOX12 inh: 18µM*; a7 integrin act: -12%; Nrf2 ARE act: 5%; IL2 activator: -1; uPA generation: -1%

How did Oc1c(Br)cc(Cl)cc1Cc1cc(Cl)cc(Br)c1O do in these assays?
ALOX12 inh: 28µM*

What do the screens show for `Cc1nc2nc(-c3ccco3)[nH]n2c(=O)c1C`?
ALOX12 inh: inconclusive; a7 integrin act: 0%; Nrf2 ARE act: 11µM*; IL2 activator: -2

Screening data from PubChem.
